Results taken from PubChem BioAssay (EPA / NIEHS).
Results filed as inconclusive are left out. Calls of active or inactive are those of the source. Rule for the calls, unless noted: active = hit-call score of the fitted dose curve at least 0.9, where 1 is the maximum; inactive = score below 0.9.

What was measured:
[1] = biological target: Retinoic acid receptor RXR-alpha (Homo sapiens) (UniProt P19793); assay: OT_NURR1_NURR1RXRa_0480: Odyssey Thera (OT) 8-hour HEK293T Protein Complementation Assay for Nurr1/retinoid X receptor (RXR) (AID 2283385; active = hit-call score of the fitted dose curve at least 0.9, where 1 is the maximum)
Retinoic acid receptor RXR-alpha (Homo sapiens), sequence (P19793 whole entry, looked up, the tested form may be a part): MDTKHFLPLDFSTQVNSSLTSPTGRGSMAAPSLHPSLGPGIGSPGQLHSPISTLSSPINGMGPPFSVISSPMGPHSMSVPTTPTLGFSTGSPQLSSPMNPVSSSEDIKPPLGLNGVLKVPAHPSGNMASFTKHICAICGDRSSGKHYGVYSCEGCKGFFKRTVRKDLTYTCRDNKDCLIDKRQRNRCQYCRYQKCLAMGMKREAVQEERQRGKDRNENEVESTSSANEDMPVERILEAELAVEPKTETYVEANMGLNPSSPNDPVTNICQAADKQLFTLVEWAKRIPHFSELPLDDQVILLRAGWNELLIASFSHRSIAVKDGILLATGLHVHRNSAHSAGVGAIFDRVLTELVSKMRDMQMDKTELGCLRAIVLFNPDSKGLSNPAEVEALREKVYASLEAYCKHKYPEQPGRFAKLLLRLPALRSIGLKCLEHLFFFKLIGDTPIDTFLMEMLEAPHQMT
In short: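 Compounds are applied to HEK293T cells carrying Nurr1 and RXRα linked to reporter fragments. After 8 h, fluorescence intensity reports heterodimer formation, with DMSO as baseline.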

[2] = biological target: Peroxisome proliferator-activated receptor gamma (Homo sapiens) (UniProt P37231); assay: OT_PPARg_PPARgSRC1_0480: Odyssey Thera (OT) 8-hour Protein-Complementation Assay for Peroxisome Proliferator-activated Receptor Gamma / SRC-1 Co-activator (AID 2283387; active = hit-call score of the fitted dose curve at least 0.9, where 1 is the maximum)
Peroxisome proliferator-activated receptor gamma (Homo sapiens), sequence (P37231 whole entry, looked up, the tested form may be a part): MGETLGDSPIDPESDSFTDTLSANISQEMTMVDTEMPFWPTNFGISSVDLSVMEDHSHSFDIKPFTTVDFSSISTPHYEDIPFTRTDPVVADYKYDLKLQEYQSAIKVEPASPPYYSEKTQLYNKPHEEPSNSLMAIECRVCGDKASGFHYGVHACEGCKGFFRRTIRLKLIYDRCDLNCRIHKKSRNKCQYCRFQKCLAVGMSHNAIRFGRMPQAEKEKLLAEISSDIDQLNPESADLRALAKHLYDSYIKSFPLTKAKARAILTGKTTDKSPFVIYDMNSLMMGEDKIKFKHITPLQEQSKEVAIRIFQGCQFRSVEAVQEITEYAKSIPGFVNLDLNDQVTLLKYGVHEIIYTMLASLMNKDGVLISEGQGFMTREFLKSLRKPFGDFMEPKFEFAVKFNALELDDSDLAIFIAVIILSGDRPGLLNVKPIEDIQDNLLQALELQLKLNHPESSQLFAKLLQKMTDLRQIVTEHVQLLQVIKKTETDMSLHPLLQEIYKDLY
In short: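 HEK293T transiently transfected with PPARg and SRC-1 fused to Venus YFP fragments, compounds 8 h at 37C. Fixed, Draq5-stained cells imaged; nuclear/cytoplasmic 488 nm fluorescence ratio over at least 350 cells per image; gain fitted versus DMSO.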

[3] = biological target: Peroxisome proliferator-activated receptor gamma (Homo sapiens) (UniProt P37231); assay: OT_PPARg_PPARgSRC1_1440: Odyssey Thera (OT) 24-hour Protein-Complementation Assay for Peroxisome Proliferator-activated Receptor Gamma/ SRC-1 Co-activator (AID 2283388; active = hit-call score of the fitted dose curve at least 0.9, where 1 is the maximum)
In short: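 HEK293T transiently transfected with PPARg/SRC-1 split-Venus YFP fusions 48 h before dosing, then treated 24 h at 37C. Fixed cells imaged; nuclear/cytoplasmic 488 nm fluorescence ratio, gain of signal versus DMSO.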

[4] = read-out: Tumor necrosis factor receptor superfamily member 6 (Homo sapiens) (UniProt P25445); assay: LTEA_HepaRG_FAS: Life Technologies and Expression Analysis (LTEA) Assay for Fas cell surface death receptor (FAS) using HepaRG (AID 2283447); conditions: mRNA level, 48 h; actives raise or lower the signal
In short: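 FAS transcript level was measured by TaqMan qRT-PCR against three housekeeping genes after 48 h chemical exposure. Cells were HepaRG, 0.5% DMSO vehicle, with a top concentration of 100 uM and half-log dilutions over eight points, in duplicate.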

[5] = read-out: Fatty acid synthase (Homo sapiens) (UniProt P49327); assay: LTEA_HepaRG_FASN: Life Technologies and Expression Analysis (LTEA) Assay for Fatty Acid Synthase (FASN) using HepaRG (AID 2283448); conditions: mRNA level, 48 h; actives raise or lower the signal;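 for AC50: differentiated human HepaRG liver cells in serum-free induction medium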
In short: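 Transcript-level assay: HepaRG liver cells are treated for 48 h across an eight-point range topping at 100 uM, and FASN mRNA, normalized to three housekeeping genes, is compared with DMSO controls in both directions.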

[6] = read-out: Cyclin D2 (CCND2), CCND2 (gene 894); assay: LTEA_HepaRG_CCND2: Life Technologies and Expression Analysis (LTEA) Assay for Cyclin D2 (CCND2) using HepaRG (AID 2283449); conditions: mRNA level, 48 h; actives raise or lower the signal
In short: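 Read-out is CCND2 mRNA level measured by qRT-PCR in human HepaRG liver cells and normalised to three housekeeping genes. Chemicals were applied for 48 h at up to 100 uM, with gain or loss fitted relative to 0.5% DMSO.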

[7] = read-out: Cyclin Dependent Kinase Inhibitor 1A (CDKN1A), CDKN1A (gene 1026); assay: LTEA_HepaRG_CDKN1A: Life Technologies and Expression Analysis (LTEA) Assay for Cyclin Dependent Kinase Inhibitor 1A (CDKN1A) using HepaRG (AID 2283450); conditions: mRNA level, 48 h; actives raise or lower the signal
In short: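 Differentiated HepaRG cells in serum-free induction medium, exposed 48 h in duplicate to eight half-log concentrations up to 100 uM in 0.5% DMSO. mRNA measured by TaqMan qRT-PCR, normalized to ACTB, GAPDH, POLR2A; bidirectional fit versus DMSO.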

[8] = read-out: Cyclin D1 (CCND1), CCND1 (gene 595); assay: LTEA_HepaRG_CCND1: Life Technologies and Expression Analysis (LTEA) Assay for Cyclin D1 (CCND1) using HepaRG (AID 2283451); conditions: mRNA level, 48 h; actives raise or lower the signal;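 for AC50: differentiated human HepaRG liver cells in serum-free induction medium; TaqMan qRT-PCR transcript level normalised to ACTB GAPDH and POLR2A housekeeping genes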
In short: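 Differentiated HepaRG cells exposed 48 h in serum-free induction medium to eight half-log concentrations from 100 uM top, 0.5% DMSO, duplicates. CCND1 mRNA measured by Fluidigm TaqMan qRT-PCR, normalised to ACTB, GAPDH, POLR2A; bidirectional fit.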

[9] = CEETOX_H295R_OHPREG: CeeTox H295R High-throughput Steroidogenesis Assay for OH-Pregnenolone (OHPREG) (AID 2283434); conditions: actives raise or lower the signal
In short: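 Hormone levels in spent medium were measured by tandem mass spectrometry following liquid-liquid extraction. Cells (H295R) had been forskolin-stimulated (10 uM, 48 h) before a 48 h chemical exposure at 0.1% DMSO, with activity fitted in both directions against DMSO.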

[10] = CEETOX_H295R_OHPROG: CeeTox H295R High-throughput Steroidogenesis Assay for OH-Progesterone (OHPROG) (AID 2283435); conditions: actives raise or lower the signal;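 for AC50: human adrenal H295R cells primed 48 h with 10 µM forskolin; 17alpha-hydroxyprogesterone secreted into medium measured by HPLC-MS/MS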
In short: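 Secreted 17alpha-hydroxyprogesterone is read by tandem MS from media of forskolin-primed H295R cells dosed with chemical for 48 h. Activity is fitted in both directions against DMSO baseline; cytotoxic concentrations are re-tested diluted.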

[11] = CEETOX_H295R_PROG: CeeTox H295R High-throughput Steroidogenesis Assay for Progesterone (PROG) (AID 2283442); conditions: actives raise or lower the signal;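 for AC50: human H295R adrenal cells primed with 10 µM forskolin before dosing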
In short: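 H295R adrenal cells prestimulated 48 h with 10 uM forskolin, then exposed 48 h to test chemical in 0.1% DMSO. Progesterone in medium quantified by HPLC-MS/MS after MTBE extraction; viability checked by MTT in same wells.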

[12] = biological target: Retinoic acid receptor RXR-alpha (Homo sapiens) (UniProt P19793); assay: OT_NURR1_NURR1RXRa_1440: Odyssey Thera (OT) 24-hour HEK293T Protein Complementation Assay for Nurr1/retinoid X receptor (RXR) (AID 2283386; active = hit-call score of the fitted dose curve at least 0.9, where 1 is the maximum)
In short: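 Measured as fluorescence from a reconstituted split reporter, this 24 h HEK293T complementation assay scores compound-induced gain of Nurr1/RXRα association relative to DMSO.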

[13] = CEETOX_H295R_11DCORT: CeeTox H295R High-throughput Steroidogenesis Assay for 11-Deoxycortisol (11DCORT) (AID 2283432); conditions: actives raise or lower the signal;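 for AC50: 11-deoxycortisol secreted into the medium measured by LC-MS/MS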
In short: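 H295R cells prestimulated 48 h with 10 uM forskolin, then exposed 48 h to chemical in 0.1% DMSO. 11-Deoxycortisol in medium quantified by HPLC-MS/MS after MTBE extraction; bidirectional fit versus DMSO. MTT viability read in same wells.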

[14] = CEETOX_H295R_CORTIC: CeeTox H295R High-throughput Steroidogenesis Assay for Corticosterone (CORTIC) (AID 2283437); conditions: actives raise or lower the signal;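 note: corticosterone secreted into medium quantified by mass spectrometry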;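 for AC50: human H295R adrenal cells prestimulated with forskolin before chemical exposure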
In short: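 Corticosterone secreted into medium is measured by reverse-phase HPLC with tandem MS following liquid-liquid extraction. Cells are forskolin-stimulated (10 uM, 48 h) before 48 h test exposure; activity fitted in both directions against DMSO.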

[15] = CEETOX_H295R_CORTISOL: CeeTox H295R High-throughput Steroidogenesis Assay for Cortisol (AID 2283438); conditions: actives raise or lower the signal;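 note: cortisol secreted into medium quantified by LC-MS/MS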
In short: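 Human adrenocortical H295R cells (passage ≤10) received test chemicals for 48 h after forskolin priming. Secreted cortisol was measured by LC-MS/MS.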

[16] = CEETOX_H295R_DOC: CeeTox H295R High-throughput Steroidogenesis Assay for DOC (AID 2283439); conditions: actives raise or lower the signal
In short: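 Secreted DOC was quantified from H295R media by HPLC-MS/MS after 48 h chemical exposure following 48 h forskolin (10 uM) prestimulation. Values were fitted in both directions relative to DMSO, the negative control and baseline.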

[17] = CEETOX_H295R_ESTRADIOL: CeeTox H295R High-throughput Steroidogenesis Assay for Estradiol (AID 2283440); conditions: actives raise or lower the signal;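 note: estradiol secreted into medium quantified by LC-MS/MS after dansyl derivatisation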
In short: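 H295R cells pre-stimulated 48 h with 10 uM forskolin, then exposed 48 h to chemical in 0.1% DMSO. Medium estradiol quantified by MTBE extraction, dansyl derivatisation and HPLC-MS/MS; bidirectional fit versus DMSO; MTT viability required >/=70%.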

[18] = CEETOX_H295R_ESTRONE: CeeTox H295R High-throughput Steroidogenesis Assay for Estrone (AID 2283441); conditions: actives raise or lower the signal;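 note: estrone secreted into medium measured by LC-MS/MS after dansyl derivatization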;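 for AC50: human adrenal H295R cells prestimulated with forskolin for two days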
In short: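 H295R cells; 48 h forskolin (10 uM) prestimulation; 48 h compound exposure, 0.1% DMSO final. Medium estrone: MTBE extraction, dansyl derivatization, HPLC-MS/MS. Bidirectional fit vs DMSO.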

[19] = CEETOX_H295R_ANDR: CeeTox H295R High-throughput Steroidogenesis Assay for Androstenedione (ANDR) (AID 2283436); conditions: actives raise or lower the signal;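 note: human H295R adrenal cells exposed for 48 h with androstenedione measured in medium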
In short: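 Read-out is androstenedione secreted into medium, measured by tandem mass spectrometry after liquid-liquid extraction. Cells were H295R, dosed for 48 h per modified OECD 456; activity fitted in both directions relative to DMSO.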

Measured: AC50

Fatty acid synthase (Homo sapiens), sequence (P49327 whole entry, looked up): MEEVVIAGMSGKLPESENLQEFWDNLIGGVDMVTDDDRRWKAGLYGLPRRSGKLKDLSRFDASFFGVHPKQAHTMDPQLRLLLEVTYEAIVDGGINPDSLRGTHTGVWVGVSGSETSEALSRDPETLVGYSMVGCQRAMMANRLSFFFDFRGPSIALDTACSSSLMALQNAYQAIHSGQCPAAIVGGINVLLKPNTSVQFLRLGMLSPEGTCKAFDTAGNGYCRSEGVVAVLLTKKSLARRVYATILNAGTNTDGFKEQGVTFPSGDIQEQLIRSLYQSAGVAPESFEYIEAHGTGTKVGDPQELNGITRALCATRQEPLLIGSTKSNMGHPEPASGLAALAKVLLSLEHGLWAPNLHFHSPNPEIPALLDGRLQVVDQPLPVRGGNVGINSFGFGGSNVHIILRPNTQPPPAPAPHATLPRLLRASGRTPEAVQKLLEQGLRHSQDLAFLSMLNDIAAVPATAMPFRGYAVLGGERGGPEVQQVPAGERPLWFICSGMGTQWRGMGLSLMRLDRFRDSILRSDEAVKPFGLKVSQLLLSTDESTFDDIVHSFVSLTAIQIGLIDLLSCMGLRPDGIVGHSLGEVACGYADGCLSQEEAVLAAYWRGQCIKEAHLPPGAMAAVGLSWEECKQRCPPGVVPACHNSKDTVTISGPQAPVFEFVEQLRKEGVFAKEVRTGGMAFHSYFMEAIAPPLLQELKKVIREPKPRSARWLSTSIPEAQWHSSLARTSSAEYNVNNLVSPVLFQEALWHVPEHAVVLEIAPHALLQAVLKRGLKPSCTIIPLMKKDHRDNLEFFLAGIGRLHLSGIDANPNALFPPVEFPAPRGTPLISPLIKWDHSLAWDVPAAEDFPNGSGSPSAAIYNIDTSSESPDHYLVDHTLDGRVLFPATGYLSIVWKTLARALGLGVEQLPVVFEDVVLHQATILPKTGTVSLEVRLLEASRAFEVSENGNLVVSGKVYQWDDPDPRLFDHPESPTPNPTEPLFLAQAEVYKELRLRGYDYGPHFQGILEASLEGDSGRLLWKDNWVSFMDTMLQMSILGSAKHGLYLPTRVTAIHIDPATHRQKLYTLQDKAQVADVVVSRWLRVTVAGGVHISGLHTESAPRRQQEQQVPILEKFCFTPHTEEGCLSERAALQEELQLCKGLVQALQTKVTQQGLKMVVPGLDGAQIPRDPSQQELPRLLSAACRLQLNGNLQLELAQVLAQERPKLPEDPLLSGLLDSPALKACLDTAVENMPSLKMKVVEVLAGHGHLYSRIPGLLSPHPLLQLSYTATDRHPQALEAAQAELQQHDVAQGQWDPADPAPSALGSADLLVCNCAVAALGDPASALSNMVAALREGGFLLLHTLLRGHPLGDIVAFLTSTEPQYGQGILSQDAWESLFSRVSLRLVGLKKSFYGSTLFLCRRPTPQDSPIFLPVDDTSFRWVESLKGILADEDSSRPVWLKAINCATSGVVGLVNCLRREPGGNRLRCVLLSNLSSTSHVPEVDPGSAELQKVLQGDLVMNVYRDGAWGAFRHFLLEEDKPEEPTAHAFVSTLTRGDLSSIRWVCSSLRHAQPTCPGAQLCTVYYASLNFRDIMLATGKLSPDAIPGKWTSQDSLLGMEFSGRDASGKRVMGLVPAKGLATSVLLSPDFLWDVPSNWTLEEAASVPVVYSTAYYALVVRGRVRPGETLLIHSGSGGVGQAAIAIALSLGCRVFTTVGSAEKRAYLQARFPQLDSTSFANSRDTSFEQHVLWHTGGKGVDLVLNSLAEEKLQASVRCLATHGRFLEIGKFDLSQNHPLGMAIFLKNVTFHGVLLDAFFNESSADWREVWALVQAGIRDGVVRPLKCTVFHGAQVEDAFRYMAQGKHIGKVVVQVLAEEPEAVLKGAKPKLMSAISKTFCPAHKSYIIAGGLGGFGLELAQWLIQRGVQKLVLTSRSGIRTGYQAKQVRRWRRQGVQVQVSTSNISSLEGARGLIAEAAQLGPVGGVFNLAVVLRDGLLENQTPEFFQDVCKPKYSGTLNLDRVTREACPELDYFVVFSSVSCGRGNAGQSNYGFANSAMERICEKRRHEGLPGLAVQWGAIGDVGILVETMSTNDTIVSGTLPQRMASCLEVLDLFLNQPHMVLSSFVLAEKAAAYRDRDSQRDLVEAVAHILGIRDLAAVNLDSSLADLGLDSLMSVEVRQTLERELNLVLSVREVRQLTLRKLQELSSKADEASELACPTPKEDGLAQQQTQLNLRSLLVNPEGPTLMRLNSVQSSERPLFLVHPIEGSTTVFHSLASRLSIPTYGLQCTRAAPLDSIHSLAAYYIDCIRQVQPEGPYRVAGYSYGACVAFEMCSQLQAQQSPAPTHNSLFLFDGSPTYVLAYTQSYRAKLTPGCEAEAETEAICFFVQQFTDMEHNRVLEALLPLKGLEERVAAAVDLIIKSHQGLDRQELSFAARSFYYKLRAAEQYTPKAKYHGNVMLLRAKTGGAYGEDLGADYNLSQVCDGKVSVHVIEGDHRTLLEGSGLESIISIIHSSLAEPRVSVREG

CC(C)(O)c1ccc(CNC(=O)c2cccnc2Oc2ccc3nonc3c2)cc1
inactive: [1] | [2] | [3] | [4] | [5] | [6] | [7] | [8]

O=C1c2ccccc2C(=O)N1CCc1noc(-c2ccc(CN3CCCCCC3)s2)n1
active: [9] 4.81 µM
inactive: [2] | [3] | [10] | [11] | [4] | [6] | [8]

Cc1ncc(CO)c(CO)c1O
inactive: [1] | [12] | [2] | [3] | [4] | [6] | [7] | [8]

NCc1cccc(C2CCN(C(=O)c3ccc(C#Cc4ccccc4F)o3)CC2)c1
active: [5] 50 µM
inactive: [2] | [3] | [4] | [6]

Clc1ccccc1C(c1ccccc1)(c1ccccc1)n1ccnc1
inactive: [1] | [2] | [3] | [4] | [6]
active: [13] 0.142 µM | [9] 0.00809 µM | [10] 0.0684 µM | [14] 0.00195 µM | [15] 0.0502 µM | [16] 0.0401 µM | [17] 0.244 µM | [18] 0.41 µM | [11] 0.00734 µM | [7] 91.2 µM | [8] 82.1 µM

CN1C(=O)CC[C@H]1c1cccnc1
inactive: [12] | [2] | [3] | [4] | [6]

O=C=NCCCCCCN=C=O
inactive: [1] | [12] | [2] | [3] | [4] | [6] | [8]

CC(O)CC(C)(C)O (configuration not stated)
inactive: [1] | [2] | [3] | [4]

Cc1ccc2oc(CN(Cc3ccccc3)C(=O)Nc3c(F)cc(F)cc3F)c(-c3ccc(Cl)cc3)c2c1
active: [10] 4.83 µM | [16] 1.36 µM | [11] 0.505 µM
not listed: [1] | [5] | [8] | [12] | [19]
inactive: all other assays above

Cc1oc2c(NC(=O)c3c(Cl)cccc3Cl)cccc2c1C(C)(C)O
active: [1] 12.6 µM | [13] 3.01 µM | [9] 1.42 µM | [10] 3.07 µM | [16] 2.53 µM | [5] 31.2 µM
inactive: [2] | [3] | [14] | [15] | [11] | [4]

CCCCCCCCOc1ccc(C(=O)c2ccccc2)c(O)c1
inactive: [1] | [2] | [3] | [4] | [5] | [6] | [7]

Cc1c2ccccc2c(C)c2c1ccc1ccccc12
active: [18] 0.657 µM | [4] 66.1 µM | [5] 51 µM | [7] 35.1 µM | [8] 86.4 µM
not listed: [12]
inactive: all other assays above

O=C(O)c1ccccc1-n1cc(C(=O)O)c(=O)c2cc(Nc3c(F)cc(F)cc3Cl)c(Cl)cc21
inactive: [1] | [12] | [2] | [3] | [4] | [8]

Oc1ccc2ccccc2c1
active: [10] 13.8 µM | [19] 76.7 µM
not listed: [1] | [5] | [7] | [8] | [17] | [18]
inactive: all other assays above

COCC(C)OCC(C)OCC(C)O (configuration not stated)
inactive: [1] | [12] | [2] | [3] | [4] | [6] | [8]

CCCCOC(=O)CC(CC(=O)OCCCC)(OC(C)=O)C(=O)OCCCC
inactive: [1] | [2] | [3] | [4] | [5] | [6] | [7]

COc1cc(C(=O)NC2CCN(C)CC2)ccc1Nc1ncc2c(n1)N(C1CCCC1)CC(F)(F)C(=O)N2C
active: [1] 10.9 µM | [12] 11 µM | [4] 9.78 µM | [8] 46.5 µM
inactive: [2] | [3] | [6] | [7]

CN(C)c1ccc(C(=C2C=CC(=[N+](C)C)C=C2)c2ccc(N(C)C)cc2)cc1
inactive: [2] | [3] | [4] | [6] | [7]

CN(C[C@@H](CC[N+]12CCC(C3CCCCC3)(CC1)CC2)c1ccc(Cl)c(Cl)c1)C(=O)c1cc(C(F)(F)F)cc(C(F)(F)F)c1
inactive: [2] | [3] | [6]
active: [4] 93.8 µM | [5] 13 µM

CC(=O)N1CCN(c2ccc(OC[C@H]3CO[C@](Cn4ccnc4)(c4ccc(Cl)cc4Cl)O3)cc2)CC1
active: [13] 0.783 µM | [9] 1.42 µM | [10] 0.49 µM | [14] 1.77 µM | [15] 0.895 µM | [16] 1 µM | [18] 1.47 µM | [4] 89.3 µM | [5] 26.1 µM
inactive: [2] | [3] | [17] | [11] | [6]
